Data: PubChem BioAssay AID1508600 (Functional Genomics Laboratory (NCATS/FGL), 2020)
About 3,700 (7%) of roughly 53,000 sequences were called active.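 How the source made its calls: active means gene knockdowns whose robust z-score for IL-1 alpha signal is at least 2 or at most -2, so actives lie on both sides; inactive means the rest.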 The entries come from a sample that favours actives as a whole.

assay: Components of the Cytosolic LPS Sensing Pathway: Gene Identification via Genome-wide siRNA Screen; conditions: RAW264.7 macrophages, IL-1a HTRF, actives lie on both sides, screened at 100 nM (by protocol), cells primed 5 h with Pam3CSK4 first;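 further: robust z of the log signal after scaling to non-targeting control siRNA wells of the plate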
Method in brief: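 RAW264.7 mouse macrophages reverse-transfected with single siRNAs (100 nM final) for 48h, primed with Pam3CSK4 for 5 hours, then transfected with LipidA for 24 hour. Supernatant IL-1a read by HTRF; values normalized to negative-control median, log-transformed robust z-scores.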

z-score, active:
GGCAACUGAAAUGUUUGUUTT against Rap2c 2.14
CCGACAUCCUUGAUACGUUTT against Vps35l -2.12
GGAGUGUUGGGAGCAGGAATT against Tnni1 2.71
CCACUGUGAGACACAUAAGTT against Muc4 -3.25
GCGCAAUGAACGGUUCUACTT against Prepl 3.96
GGAACUGCUCGACAAAGCUTT against Primpol -2.53
GGCUCUGGAUGAAGAACUUTT against Gfpt2 4.13
GGGUUUGAGUGCUGUGAAGTT against Ap4s1 -2.66
CCGCCUCUUACCGAAGUUCTT against Mettl4 3.04
GGCAAUUUUCAGAGAAGUUTT against Fosb -2.08
CGUGAUCGUGCGUUCCAACTT against Chrnb4 3.11
GCUAUAGGGACCUCUGUCATT against Cdh5 -2.72
GCAGUAACUCCGGUAGUAGTT against Daxx 5.84
UUAUGCUGACCUCUAUCUUTT against Akr1c19 2.33
GGACCCAGCUCCUGUACAUTT against Ypel3 2.31
GCAGAUCGUGCGGAUCUUGTT against Bcdin3d 2.1
GCAUAUCGCUUUUGUGAGCTT against E2f6 2.31
GGAAAUUUGGAAAUUGCCUTT against Ntm 2.46
GCCACUGUUGUGUAAACUATT against Rap2a 2.01
GCAUGCUUUCUGAAUACAATT against Cdk8 2.17
GCAAAUAAGAUUGCGUCUGTT against Cpa2 2.89
CCCACUGAUGCUAUUUCUATT against Rad1 -2.57
GGUUCACAGUAACCAUUGGTT against Zc3h18 -2.45

z-score, inactive:
GCGGAAGUCGAAUCUGUCUTT against Aga -1.45
GGGUCACCCAUUAUUUUAUTT against Phyhip -0.899
GGGAGUGAGUUCUGGAGUGTT against Capn2 0.815
GGAUCAAUGCACCUUCCAATT against Gpr85 1.61
CCACAAGUUCCACACUCCATT against Olfr1163 0.42
CCCACUGCCAAGUACAAUGTT against Dmwd 1.44
GGGAAUGGAAGAAUAUUCUTT against Dppa2 1.61
GGCAUACUUGUACCGCUAUTT against Mmp9 -0.35
GCCGUCAUCAUGGAAGGUUTT against Bace1 0.0589
GGCAGAAGUGGAAAAACAATT against Tmco1 -0.417
GGCUACAACCAAAUCUUCATT against Papln 0.873
GGGAAGAAAAUCAAACUCATT against Fabp1 0.504
CCUAAAGGUUCCCAACAGUTT against Serpinb3d -0.517
GGUGAAGAUUGACAAGAAATT against Spout1 0.254
CCUGAUUGGGAUCUCAAGATT against Ccdc12 -0.673
GCGACUUAGAAAAGAACAGTT against Ccdc58 1.91
GCAAGCGAUGGCACAUAGATT against Ap1g2 1.03
CCUCAAUUAUACCAAGAUUTT against Mapre3 -1.28
GGGUGAAAGAAAGAAAGAATT against Plp1 -0.883
GCUCUAGGCCAGAUGUUACTT against Slc13a3 -0.476
GGUAUUCGUGGAGUGGAGATT against Pdcd2l 0.0458
CGAUUUCCUUGGCACCAAUTT against Arhgap1 -0.675
GGUUUGAUUAUACCUAUCATT against Tenm2 -0.337
GCUCUGCCUUCAGAUGACGTT against Olfr173 -0.26
GCAGUAUGAGGUAAAUUAUTT against Amer3 1.05
GGACGGCAGAAAGCAUUUATT against Olfr317 0.693
GCAGAGAGUUUUUAUCUGCTT against Vmp1 0.0579
GGAUUGCAUUAGGAAAGAATT against Fancl 0.0536
GGUAAUUGAGCUGAGUUCUTT against Rad54l2 0.479
CGUCACUGAUGUGGCUUUUTT against Plpp6 0.755
GGUCAUACUCUAAUCGGACTT against Ctss 0.672
GGAAAGGUCAAGAGAAUUUTT against Strn3 -1.16
GGAUGGACUCUGUUCCUGUTT against Susd2 0.956
GGAGGACUUUCAGUUAUAUTT against Ogfod3 1.32
CCUUCAUUGUGAUUGACAUTT against Ptpn11 -0.55
GGGAAGUAGCCAUCACACCTT against Ttbk1 0.768
GGAAAUGAAGAAAAGUGACTT against Stk32a -0.0588
GGACACUUACGUCAUCGAGTT against Rtca -0.814
GGAGUAUGCGUACCUGAAGTT against Nr0b2 -0.903
GGUGACCUACAAGAUUUGUTT against Csdc2 -0.801
GAAGAUUGGAUUUAAAGCCTT against Olfr667 -0.891
GGCCUGAAAAGACUGAUAATT against Vmn2r26 1.18
GCGUGCUGGUUUUCUGAUUTT against Sbno2 0.333
CCGAAAACUUAUCUAGAAATT against BC023105 -0.846
GGCUCCAGUAAUUGAUAAATT against Sycp3 -0.0955
GGUGAACAGAAGGACAGAUTT against Gm4736 0.479
GCUAAACAGACAACUCAACTT against Rufy2 1.04
CGAUAAAAGACCCAAAUUATT against Emx2 1.86
GCUGGAUACUAAUUGCUUATT against Parva 1.27
GGCACUUGAAUUUCUAAGUTT against Cbx5 0.0672
GGAAGACAUUCACGAUUGUTT against Deptor -0.0976
GGGCAAUUUGGACUGUUUUTT against Jam3 -0.973
GGUGGCCCAGUCUAAAGAATT against R74862 0.872
GGCCAGAGAAGAUUACUUUTT against Ajuba 1.03
GCUAACAUUGUAAAUGCACTT against Dmrta1 0.467
CCAUGAUCGCUAGUGAAGCTT against Mrpl24 -0.743
CCAGUGUUGGUAACAAUAUTT against Stat4 0.0489
GGAACUCUCAAGAGAGAAUTT against Dnajc14 0.233
GGCUAUCUGAUUUUUGUUGTT against Nlrp3 -0.0259
GGUGAAUGUGUGGAUUAUCTT against Itih2 -0.684
GGCAGAGCUCAAAAAGAAATT against Ankrd1 -1.94
GGUGCUCAAAUCCUCUUGATT against Ctps -0.0545
GGAGCGUAGAUAACUUAUCTT against Itprid2 -0.0474
GGUCCAGCUCAUGAAACUUTT against Sik1 0.147
CGAUAUUUGGUGUGAAAUGTT against Tmem70 -0.609
GCAUAGAUUGAUGGCUAAUTT against Chd8 1.18
GCAGAGGAGUGAAUAGAUATT against Dtx3l 0.45
CCUCAUUGUGUCGUCUUACTT against Zer1 -0.421
CGCGCUUCUACUUUUUUUATT against Nkx2-1 0.406
GCACGAGAGUCUGAAGGAUTT against Mns1 -0.2
GGAGAUUUCCCGACUUAACTT against Tnip2 1.68
CGAAAGCACACACGUAGAATT against Erdr1 0.391
GCAAGAGACCUUGUUAUAGTT against Cttnbp2nl -0.426
CCCAUUGGAACUGCUGUAATT against Metrnl 0.932
GGAAGAGUUGGAAAUUUACTT against Gdpd3 -0.166
GGCCUUAUCGGCAGAUAUUTT against Tmem44 -1.24
CGUAGCCGAGAAGACCCUATT against Shh 0.0734
GGUCCUUCAACGGAAGGGATT against Tagap 0.196
GGUCAUGAAUUACUAUUCCTT against Cyth2 1.02
GGAAAACCAACAAAGCAAATT against Pde10a -0.692
GGCUUUCGCUAGAAAACUCTT against Sftpc 0.531
CCUGCCUAGAUGUUUCAGCTT against Ifna13 -0.196
GCCAGUGAGUUUAUCAGCCTT against B4galnt3 0.706
GGAGGUAGAAAAGACAAAATT against Jrk 1.96
CUUAGCUACUUCAAGGUCATT against Spink8 0.628
